The subject of assay [1] is Staphylococcus aureus MW2 delta-mecA (mecA-). The assay can be described thus: normalized GFP fluorescence (growth of mecA- strain) (fraction of control range); higher = more growth of mecA- strain. To be noted: compound concentration: 150 uM; cefoxitin: subinhibitory; fluorescent label: GFP. The method in brief: (§1)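 Pre-induced S. aureus MW2 mecA+ (DsRed) and ΔmecA (GFP) cells were mixed 1:1 in LB with a daily-set subinhibitory cefoxitin dose. They were dispensed at 5 µL/well onto 150 μM compound (1.5% DMSO) in 1536-well plates, single replicate. Growth was 20 h at 37 °C, 90% humidity, unshaken, and DsRed (540/590) and GFP (485/520) were then read. Each channel was scaled per plate between the medians of the single-strain controls. Plates with high No Treatment ratios and rows with DsRed/GFP >10 were excluded.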

The subject of assay [2] is Staphylococcus aureus MW2 (mecA+). Description: normalized DsRed fluorescence (growth of mecA+ strain) (fraction of control range); higher = more growth of mecA+ strain. Conditions: compound concentration: 150 uM; cefoxitin: subinhibitory; fluorescent label: DsRed. The method in brief:
as §1

Counter-ions that a name gives are not always drawn.

Consider `COc1ccccc1N1CCN(CCCNc2cc(=O)n(C)c(=O)n2C)CC1` [Urapidil hydrochloride], for which, in assay [1], the “normalized GFP fluorescence” value is 0.413. In assay [2], the “normalized DsRed fluorescence” value was determined as 0.557.
For `Cc1nc2n(c(=O)c1CCN1CCC(c3noc4cc(F)ccc34)CC1)CCCC2O` (stereo not given), in that order: 0.379 and 0.72.
For `COc1cc2ncnc(Nc3ccc(F)c(Cl)c3)c2cc1NC(=O)/C=C/CN1CCCCC1`, in that order: 0.102 and 0.557.
For `CCN(CC)CCCC(C)Nc1ccnc2cc(Cl)ccc12` (stereo not given), in that order: 0.506 and 0.443.
As for `COc1ccc(-c2cc(=O)c3c(O)cc(O[C@@H]4O[C@H](CO[C@@H]5O[C@@H](C)[C@H](O)[C@@H](O)[C@H]5O)[C@@H](O)[C@H](O)[C@H]4O)cc3o2)cc1O` [Diosmin], the “normalized GFP fluorescence” value in assay [1] was 0.55. Also, the “normalized DsRed fluorescence” value in assay [2] came out at 1.27.
The like results for `C[C@H](Cc1cc2c(c(C(N)=O)c1)N(CCCO)CC2)NCCOc1ccccc1OCC(F)(F)F` [Silodosin (Rapaflo)] were, in that order, 0.269 and 1.1.
The like results for `CC[C@]1(O)C[C@@H]2CN(CCc3c([nH]c4ccccc34)[C@@](C(=O)OC)(c3cc4c(cc3OC)N(C)[C@H]3[C@@](O)(C(=O)OC)[C@H](OC(C)=O)[C@]5(CC)C=CCN6CC[C@]43[C@@H]65)C2)C1` [Vinblastine] were, in that order, 0.0776 and 0.851.
For `CC(=O)O[C@]1(C(C)=O)CC[C@H]2[C@@H]3C=C(Cl)C4=CC(=O)CC[C@]4(C)[C@H]3CC[C@@]21C`, in that order: 0.23 and 0.594.
`Nc1ncnc2c1ncn2[C@@H]1O[C@H](COP(=O)(O)O)[C@@H](O)[C@H]1O`: the “normalized GFP fluorescence” value in assay [1] is 0.4. In assay [2], the “normalized DsRed fluorescence” value was determined as 0.484.
The like results for `CCS(=O)(=O)CCn1c([N+](=O)[O-])cnc1C` were, in that order, 0.603 and 1.08.
Turning to `CCOC(=O)C1=C(COCCN)NC(C)=C(C(=O)OC)C1c1ccccc1Cl` (stereo not given), the “normalized GFP fluorescence” value in assay [1] was -0.0144. Further, in assay [2], the “normalized DsRed fluorescence” value turned out to be 1.06.
For `CCN(CCO)CCCC(C)Nc1ccnc2cc(Cl)ccc12` (stereo not given), in that order: 0.323 and 1.33.
Consider `COc1ccc([C@@H]2Sc3ccccc3N(CCN(C)C)C(=O)[C@@H]2OC(C)=O)cc1`, for which the “normalized GFP fluorescence” value in assay [1] amounted to 0.124. Also, the “normalized DsRed fluorescence” value in assay [2] was 0.612.
For `COc1cc2nc(N3CCN(C(=O)c4ccco4)CC3)nc(N)c2cc1OC`, in that order: 0.593 and 0.809.
For `OCCOCCN1CCN(C(c2ccccc2)c2ccc(Cl)cc2)CC1` (stereo not given), in that order: -0.0253 and 0.833.
Turning to `CC(=O)O[C@]1(C(C)=O)CC[C@H]2[C@@H]3C[C@H](C)C4=CC(=O)CC[C@]4(C)[C@H]3CC[C@@]21C`, in assay [1], the “normalized GFP fluorescence” value was 0.145. For the same compound, the “normalized DsRed fluorescence” value in assay [2] was determined as 0.759.
For `CN1C(C(=O)Nc2ccccn2)=C(O)c2ccccc2S1(=O)=O` [Piroxicam (Feldene)], in that order: 0.0173 and 0.661.
Turning to `CC12CC3CC(C)(C1)CC(N)(C3)C2`, the “normalized GFP fluorescence” value in assay [1] was determined as 0.384. Further, the “normalized DsRed fluorescence” value in assay [2] was determined as 0.672.
Regarding `Oc1cccc(O)c1`, the “normalized GFP fluorescence” value in assay [1] was 0.565. In addition, in assay [2], the “normalized DsRed fluorescence” value was 0.516.
Consider `Cn1c(=O)c2[nH]cnc2n(C)c1=O` [Aminophylline (Truphylline)], for which the “normalized GFP fluorescence” value in assay [1] was 0.38. Besides, the “normalized DsRed fluorescence” value in assay [2] was 1.18.
Take `CCN(CC)CCNC(=O)c1c(C)[nH]c(/C=C2\C(=O)Nc3ccc(F)cc32)c1C` [Sunitinib Malate (Sutent)]: in assay [1], the “normalized GFP fluorescence” value came to 0.0077. Besides, the “normalized DsRed fluorescence” value in assay [2] was 1.42.
The like results for `Nc1nc(=O)[nH]cc1F` were, in that order, 0.282 and 0.62.
For `COc1cc2/c(=N/c3ccc(Br)cc3F)nc[nH]c2cc1OCC1CCN(C)CC1` [Vandetanib (Zactima)], in that order: 0.22 and 1.19.
For `Nc1ccn(C[C@@H](CO)OCP(=O)(O)O)c(=O)n1` [Cidofovir (Vistide)], in that order: 0.408 and 0.568.
Turning to `OC(CCN1CCCCC1)(c1ccccc1)C1CCCCC1` (stereo not given), the “normalized GFP fluorescence” value in assay [1] was determined as 0.277. In addition, the “normalized DsRed fluorescence” value in assay [2] is 0.789.
For `CNC(=O)c1ccc(N2C(=S)N(c3ccc(C#N)c(C(F)(F)F)c3)C(=O)C2(C)C)cc1F` [MDV3100 (Enzalutamide)], in assay [1], the “normalized GFP fluorescence” value stood at 0.245. For the same compound, the “normalized DsRed fluorescence” value in assay [2] was 0.592.
For `CC(O)(CC(=O)O)CC(=O)O`, in that order: 0.226 and 0.945.
For `COc1ccc2[nH]c([S+]([O-])Cc3ncc(C)c(OC)c3C)nc2c1` (stereo not given), in that order: 0.481 and 1.2.
For `Cc1onc(-c2ccccc2)c1-c1ccc(S(N)(=O)=O)cc1` [Valdecoxib], in that order: 0.291 and 0.573.
Take `Nc1cc(N2CCCCC2)nc(N)[n+]1[O-]`: the “normalized GFP fluorescence” value in assay [1] stood at 0.524. For the same compound, the “normalized DsRed fluorescence” value in assay [2] amounted to 0.731.
For `NC12CC3CC(CC(C3)C1)C2`, in that order: 0.453 and 0.794.
For `CCN1C(=O)NC(c2ccccc2)C1=O` (stereo not given), in that order: 0.469 and 1.21.
For `NC[C@H]1O[C@H](O[C@H]2[C@H](O[C@@H]3O[C@H](CO)[C@@H](O)[C@H]3O)[C@@H](O)[C@H](N)C[C@@H]2N)[C@H](N)[C@@H](O)[C@@H]1O`, in that order: 0.457 and 0.685.
With `CCN(CC)CC#CCOC(=O)C(O)(c1ccccc1)C1CCCCC1` (stereo not given), the “normalized GFP fluorescence” value in assay [1] was found to be 0.0426. Moreover, in assay [2], the “normalized DsRed fluorescence” value was determined as 0.796.
The like results for `NC[C@@H]1O[C@H](O[C@H]2[C@@H](O)[C@H](O[C@@H]3[C@@H](O)[C@H](N)C[C@H](N)[C@H]3O[C@H]3O[C@H](CO)[C@@H](O)[C@H](O)[C@H]3N)O[C@@H]2CO)[C@H](N)[C@@H](O)[C@@H]1O` were, in that order, 0.422 and 0.794.

Values taken from the supplement of paper PMC7695840.
